In PubChem BioAssay (NCATS):
Inconclusive results are not listed. The source made the active and inactive calls. The call rests on the fitted dose curve; in most records, active means well fitted cell-killing curve with a large enough effect; inconclusive means small, poorly fitted or top-dose-only effect; inactive means no such curve, though single readings can be large or run the other way. Starred links: 1 amine or outer side, 2 acyl side, 3 side chain; linkers in the order of their positions; H or OH if unused. Positions of bridges follow the written chain, without caps; N, C: chain ends. Non-standard residues stand in square brackets, D forms with d. Residues, ends and D or L forms follow the SMILES beside them. Chains are numbered I, II in the order given. Actinocin(9to1) = Cc1c2oc3c(C)ccc(C(=O)[*:1])c3nc-2c(C(=O)[*:2])c(N)c1=O; NMeV = CN[CH](C(=O)O)C(C)C; Sar = CNCC(=O)O

test: qHTS of pediatric cancer cell lines to identify multiple opportunities for drug repurposing: Confirmatory screen for U-2 OS cells (AID 1347122); details: U-2 OS osteosarcoma cell viability; series mostly up to 45.9 µM; further: nearly all actives have a fitted effect of over 65% in size
In short: (§1)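 Viability after 48 h compound treatment at 37C, 500-1,000 cells/well, read as ATP luminescence with CellTiter-Glo. Primary screens used 11-point (MIPE, 0.78 nM-46 µM) or 8-point (NPC, 0.59 nM-46 µM) final concentrations; follow-up screens used 11-point dilutions.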
Potency means the concentration at half of the fitted maximal effect.

SMILES	Potency
COc1ccc(C[C@@H](C)[C@@H](C)Cc2ccc(OC)c(OC)c2)cc1OC	inactive
CC(=O)N1CCN(c2ccc(OCc3nn(C)c(C)c3-c3cccc4c(CCCOc5cccc6ccccc56)c(C(=O)O)n(Cc5cccnc5)c34)cc2)CC1	inactive
O=C(Nc1cc2cc[nH]c2cn1)c1ccccc1	inactive
O=C1NC(=O)[C@@H](c2cn3c4c(cccc24)CCC3)[C@H]1c1c[nH]c2ccccc12	1.17 µM (active)
NC(=O)Nc1sc(-c2ccc(F)cc2)cc1C(N)=O	14.7 µM (active)
N#Cc1c(NC(=O)c2cccc3ccccc23)sc2c1CCCC2	0.657 µM (active)
CCOC(=O)C1=C(C)NC(=S)NC1c1cccc(O)c1 (centres undefined)	20.8 µM (active)
O=C(NCc1ccccc1)[C@H](Cc1ccccc1)NC(=O)[C@@H]1O[C@@H]1C(=O)NCCc1ccc(O)cc1	inactive
CC(=O)SCC(Cc1ccccc1)C(=O)NCC(=O)OCc1ccccc1 (centres undefined)	inactive
COc1ccc2c(c1OC)C(=O)OC2[C@H]1c2c(cc3c(c2OC)OCO3)CCN1C (some centres undefined)	inactive
C=Cc1c(C)c2cc3nc(cc4[nH]c(cc5nc(cc1[nH]2)C(C)=C5CCC(=O)O)c(CCC(=O)OC)c4C)[C@@]1(C)C3=CC=C(C(=O)OC)[C@H]1C(=O)OC	inactive

test: qHTS of pediatric cancer cell lines to identify multiple opportunities for drug repurposing: Confirmatory screen for Rh41 cells (AID 1347123); details: Rh41 rhabdomyosarcoma cells, viability/cytotoxicity qHTS; series mostly up to 45.9 µM;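 further: 48 h compound exposure; nearly all actives have a fitted effect of over 60% in size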
In short: as §1

SMILES	Potency
C=CC(=O)Nc1ccc2ncnc(Nc3ccc(OCc4cccc(F)c4)c(Cl)c3)c2c1	0.465 µM (active)
CCOC(=O)N1CCN([N+]([O-])=NOc2ccc([N+](=O)[O-])cc2C#N)CC1	18.5 µM (active)
COc1cccc2c1C(=O)c1c(O)c3c(c(O)c1C2=O)C[C@@](O)(C(=O)CO)C[C@@H]3O[C@H]1C[C@H](N)[C@H](OC2CCCCO2)[C@H](C)O1 (some centres undefined)	2.93 µM (active)
COc1cc(C=CC(=O)CC(=O)C=Cc2ccc(O)c(OC)c2)ccc1O	17 µM (active)
Cc1cnc(Nc2ccc(N3CCN(C)CC3)cc2)nc1Nc1cccc(S(=O)(=O)NC(C)(C)C)c1	3.29 µM (active)
CNC(=O)c1ccc(Nc2cc(Nc3ccccc3S(=O)(=O)C(C)C)c3cc[nH]c3n2)nc1	5.85 µM (active)
CCOc1cc2ncc(C#N)c(Nc3ccc(OCc4ccccn4)c(Cl)c3)c2cc1NC(=O)C=CCN(C)C	2.93 µM (active)
CCOC(=O)[C@@H](N)Cc1ccc(-c2cc(O[C@H](c3ccc(Cl)cc3-n3ccc(C)n3)C(F)(F)F)nc(N)n2)cc1	14.7 µM (active)
C=C1C(=CC=C2CCC[C@]3(C)[C@@H]([C@H](C)CCCC(C)(C)O)CC[C@@H]23)C[C@@H](O)C[C@@H]1O	inactive
CC(=O)O[C@@]12CO[C@H]1C[C@H](O)[C@@]1(C)C(=O)[C@H](O)C3=C(C)[C@@H](OC(=O)C(O)[C@@H](NC(=O)OC(C)(C)C)c4ccccc4)C[C@@](O)([C@@H](OC(=O)c4ccccc4)[C@@H]21)C3(C)C (some centres undefined)	0.0104 µM (active)
COC(=O)C=CC(=O)OC	23.3 µM (active)
CC(C)NC[C@@H](C(=O)N1CCN(c2ncnc3c2[C@H](C)C[C@H]3O)CC1)c1ccc(Cl)cc1	0.737 µM (active)
N#Cc1c(C2CCNCC2)cc(-c2c(O)cccc2OCC2CC2)nc1N	3.29 µM (active)
Cc1c2oc3c(C)ccc(C(=O)NC4C(=O)NC(C(C)C)C(=O)N5CCCC5C(=O)N(C)CC(=O)N(C)C(C(C)C)C(=O)OC4C)c3nc-2c(C(=O)NC2C(=O)NC(C(C)C)C(=O)N3CCCC3C(=O)N(C)CC(=O)N(C)C(C(C)C)C(=O)OC2C)c(N)c1=O (centres undefined) (I: TVP[Sar][NMeV] / II: TVP[Sar][NMeV]; ester I:1-I:C, II:1-II:C; linker I:N-II:N via Actinocin(9to1); configuration not given here)	0.0185 µM (active)
O=C1c2c(O)cccc2[C@@H]([C@@H]2O[C@H](CO)[C@@H](O)[C@H](O)[C@H]2O)c2cc(CO)cc(O)c21	inactive
C#CCC(Cc1cnc2nc(N)nc(N)c2n1)c1ccc(C(=O)N[C@@H](CCC(=O)O)C(=O)O)cc1 (some centres undefined)	inactive
COc1cccc2c1C(=O)c1c(O)c3c(c(O)c1C2=O)C[C@@](O)(C(=O)CO)C[C@@H]3O[C@H]1C[C@H](N)[C@@H](O)[C@H](C)O1	0.293 µM (active)
COc1cc(O)c2c(c1)C1OC1C[C@H](O)[C@H](O)C(=O)C=CC[C@H](C)OC2=O (some centres undefined)	0.165 µM (active)
